# Measured values published in PubChem BioAssay (NCATS).
# Records with an inconclusive call do not appear. A call without a number means that no potency is given here. Active and inactive are the calls of the source. Unless noted, the call rests on the fitted dose curve; in most records, active means well fitted inhibition curve with a large enough effect; inconclusive means small, poorly fitted or top-dose-only effect; inactive means no such curve, though single readings can be large or run the other way.
# What was measured:
# [1] = biological target: Aldehyde dehydrogenase, mitochondrial (Homo sapiens) (UniProt P05091); test: qHTS for Inhibitors of the Aldehyde Dehydrogenase Family (ALDH2) Confirmatory screens (AID 2061303; active means well fitted inhibition curve with a large enough effect; title and protocol of this record describe different tests; further: nearly all actives have a fitted effect of over 45% in size; further: potency means the concentration at half of the fitted maximal effect)
# [2] = biological target: Retinaldehyde dehydrogenase 3 (Homo sapiens) (UniProt P47895); test: qHTS for Inhibitors of the Aldehyde Dehydrogenase Family (ALDH1A3) Confirmatory screens (AID 2061311); further: nearly all actives have a fitted effect of over 60% in size
# [3] = biological target: Retinaldehyde dehydrogenase 3 (Homo sapiens) (UniProt P47895); test: qHTS for Inhibitors of the Aldehyde Dehydrogenase Family (ALDH1A3) Primary screen (AID 2061315)
# [4] = biological target: Aldehyde dehydrogenase 1A1 (Homo sapiens) (UniProt P00352); test: qHTS for Inhibitors of the Aldehyde Dehydrogenase Family (ALDH1A1) Confirmatory screens (AID 2061316); further: nearly all actives have a fitted effect of over 65% in size; further: potency means the concentration at half of the fitted maximal effect
# [5] = biological target: Retinal dehydrogenase 2 (Homo sapiens) (UniProt O94788); test: qHTS for Inhibitors of the Aldehyde Dehydrogenase Family (ALDH1A2) Confirmation screens (AID 2061314); further: nearly all actives have a fitted effect of over 65% in size; further: potency means the concentration at half of the fitted maximal effect
SMILES,Potency [1],Potency [2],Potency [3],Potency [4],Potency [5]
COc1ccc(N2CCN(S(=O)(=O)c3ccc4c(c3)CC(=O)N4)CC2)cc1,inactive,inactive,inactive,5.17 µM (active),
COc1ccc(NC(=O)CN(C)S(=O)(=O)c2ccc(C(=O)N3CCOCC3)s2)cc1,inactive,,,,inactive
CC(C)N1CCc2c(sc(NC(=O)Cc3ccccc3)c2-c2nc3ccccc3s2)C1,inactive,inactive,inactive,inactive,
CC(C)N1CCc2c(sc(NC(=O)C3CC3)c2-c2nc3ccccc3s2)C1,inactive,,inactive,7.98 µM (active),5.65 µM (active)
COc1ccc(-c2no[n+]([O-])c2C#N)cc1,inactive,,inactive,,
O=C(Nc1cccc(-c2ccc(N3CCOCC3)nn2)c1)Nc1cccc(C(F)(F)F)c1,inactive,inactive,,inactive,
CC(=O)c1ccc(NC(=O)c2cc(-c3ccc(C)s3)nc3ccccc23)cc1,inactive,,,,inactive
O=C([C@@H]1C[C@H](Oc2ccccc2)CN1S(=O)(=O)c1cccc(F)c1)N1CCOCC1,inactive,,,,inactive
CC(C)(C)OC(=O)N1CCN(c2ccc(NCc3ccc(-c4ccc(C#N)cc4)s3)cc2)CC1,0.179 µM (active),,inactive,12.7 µM (active),inactive
COc1ccc(-c2ccc(CNc3ccc4[nH]c(=O)[nH]c4c3)o2)cc1Cl,1.82 µM (active),,,7.26 µM (active),
CC(C)c1ccc(NC(=O)N2CCN(c3ccc(Cl)c(Cl)c3)CC2)cc1,inactive,,,inactive,
CC(C)NC(=O)c1nc(-c2cccnc2)c2cnccn12,inactive,,,inactive,
